# PubChem BioAssay (NCI)
# This is part of a sample that, as a whole, favours compounds with a hit. Of some 83,000 tested, about 20% had one in any assay.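 Values shown are percent growth following 48 h exposure of cells in 96-well plates to a single concentration of compound; below 10 was considered active.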 Unmarked numbers belong to inactive results. Activity calls are given as the source filed them.
# System: SN12C renal
# Test: NCI-60 one-dose screen, 48 h (100 = growth as untreated, 0 = no growth, -100 = all killed)
# Conditions: 10 µM unless noted
row,Structure (SMILES),growth
1,CCOC(=O)CCC(NC(=O)C(Cc1ccc(N(CCCl)CCCl)cc1)NC=O)C(=O)OCC (centres undefined),3.28% (active)
2,COC(=O)[C@@H](C)C[C@H](Cc1ccccc1)NC(=O)c1nc([C@@H](C[C@H](C(C)C)N(C)C(=O)[C@@H](NC(=O)[C@H]2CCCCN2C)C(C)C)OC(C)=O)sc1C(C)C,10.8%
3,C=CCCCCCCCCC(=O)[O-].C=CCCCCCCCCC(=O)[O-].[Zn+2],101%
4,Nc1c(F)cc(-c2nc3cc(F)ccc3[se]2)cc1F,85.9%
5,N#CC1(C#N)C(c2ccc(N(CCCl)CCCl)cc2)OC23CCCCC2C1(C#N)C(=N)O3 (centres undefined),69.1%
6,CCOC(=O)[C@@H](C)C[C@H](Cc1ccccc1)NC(=O)c1csc([C@@H](C[C@H](C(C)C)N(C)C(=O)[C@H](CC)NC(=O)[C@H]2CCCCN2C)OC(C)=O)n1,19.1%
7,C[Se]C(=O)c1ccccc1OC(C)=O,69%
8,ClC1=C(Cl)C(Cl)(C2(Cl)C(Cl)=C(Cl)C(Cl)=C2Cl)C(Cl)=C1Cl,-25.2% (active)
9,CN[C@@]1(c2ccccc2Cl)CCCC[C@@H]1NCC1CCCO1 (some centres undefined),96.8%
10,N#CC1(c2ccccc2)CCN(Cc2ccccc2)CC1,114%
11,COc1ccc(/C=C\c2cc(OC)c(OC)c(OC)c2)cc1OCC(=O)Nc1nc2ccc(OC(F)(F)F)cc2s1,49.7%
12,CC(C)(C)C(=O)OCOP(=O)(NCc1ccccc1)C1CCCN(O)C1=O (centres undefined),5.58% (active)
13,CCOP1(=O)CC(C)=C(Cl)C(P(=O)(OCC)OCC)C1 (centres undefined),101%
14,CC12CCC3C(CCC4=CC(=O)CCC43CF)C1CCC2=O (centres undefined),113%
15,C=C1[C@@H](C)[C@H]2[C@H](Cc3ccccc3)NC(=O)[C@]23[C@@H](O)/C=C/[C@@](C)(O)C(=O)[C@@H](C)C/C=C/[C@H]3[C@@H]1O,66.1%
16,NC(=O)C(Br)c1ccccc1 (centres undefined),88.7%
17,NC(=S)c1cn(C2OC(CO)C(O)C2O)c2ncnc(N)c12 (centres undefined),-10.5% (active)
18,Clc1cccc(NCOOC2(OOCNc3cccc(Cl)c3)CCCCCC2)c1,95.4%
19,Brc1ccc2c(c1)c(-c1nc(-c3c[nH]c4ncccc34)cs1)cn2CCN1CCOCC1,71.5%
20,O=C1C(Cl)=C(N2CCOCC2)C(=O)c2ccccc21,105%
21,CC1=C(CCCNS(C)(=O)=O)C2=C(C)C3(CC3)[C@@](C)(O)C(=O)C2=C1,8.84% (active)
22,CCN(CCO)C(Cc1ccccc1)c1ccccc1 (centres undefined),102%
23,CC[C@H](C)[C@H](NC(=O)[C@H]1CCCCN1C)C(=O)N(C)[C@H](CC(=O)c1nc(C(=O)N[C@@H](Cc2ccccc2)C[C@H](C)C(=O)O)cs1)C(C)C,83.8%

# System: UO-31 renal
# Test: as above
# Conditions: 10 µM unless noted
row,Structure (SMILES),growth
1,CCCC(C)C1(CC)C(=O)NC(=O)N(C)C1=O (centres undefined),82.3%
2,COc1ccc(C(O)(C(=O)O)c2ccc(OC)cc2)cc1,87.6%
3,CC(=O)O[C@@H]1CC[C@]2(C)[C@H]3CC[C@]4(C)C(=O)CC[C@H]4[C@@H]3C[C@@H]3SC(N)=N[C@@]32C1,79.3%
4,CCCCNC(c1ccc(Cl)cc1)C(O)c1ccc(Cl)cc1 (centres undefined),36.9%
5,COc1cc2c(cc1OCc1ccccc1)C(CC(C)C)=[N+](C)CC2,87.9%
6,CC(=O)O[C@H]1CC[C@H]2[C@@H]3CC=C4c5nc(-c6ccccc6)sc5CC[C@]4(C)[C@H]3CC[C@]12C,78.2%
7,CC(=O)Nc1ccc(NC(=O)c2ccc([As](O)O)cc2)cc1,69.4%
8,O[C@H](CN1CC1)[C@@H](O)CN1CC1,51.1%
9,Cc1cc(C)c(CBr)c(C)c1,85.2%
10,CCC(=O)Nc1ccc(Cl)c(Cl)c1,89%
11,CC[C@H](C)[C@@H]1OC(=O)C(C)(C)[C@H](O)[C@H](Cc2ccccc2)OC(=O)[C@H](C(C)C)OC(=O)[C@@H](NC(=O)c2cccc(NC=O)c2O)[C@@H](C)OC1=O,47.3%
12,Nc1ncnc2n[nH]nc12,35.9%
13,COc1cc(/C=C/[N+](=O)[O-])cc(OC)c1,-82.3% (active)
14,CCCCC1(CCC)C(=O)NC(=S)NC1=O,85.7%

# System: TK-10 renal
# Test: as above
# Conditions: 10 µM unless noted
row,Structure (SMILES),growth
1,CCOC(=O)CCC(NC(=O)C(Cc1ccc(N(CCCl)CCCl)cc1)NC=O)C(=O)OCC (centres undefined),111%
2,COC(=O)[C@@H](C)C[C@H](Cc1ccccc1)NC(=O)c1nc([C@@H](C[C@H](C(C)C)N(C)C(=O)[C@@H](NC(=O)[C@H]2CCCCN2C)C(C)C)OC(C)=O)sc1C(C)C,45%
3,CCCC(C)C1(CC)C(=O)NC(=O)N(C)C1=O (centres undefined),92.6%
4,C=CCCCCCCCCC(=O)[O-].C=CCCCCCCCCC(=O)[O-].[Zn+2],115%
5,COc1ccc(C(O)(C(=O)O)c2ccc(OC)cc2)cc1,88.2%
6,Nc1c(F)cc(-c2nc3cc(F)ccc3[se]2)cc1F,27.7%
7,CC(=O)O[C@@H]1CC[C@]2(C)[C@H]3CC[C@]4(C)C(=O)CC[C@H]4[C@@H]3C[C@@H]3SC(N)=N[C@@]32C1,91.1%
8,N#CC1(C#N)C(c2ccc(N(CCCl)CCCl)cc2)OC23CCCCC2C1(C#N)C(=N)O3 (centres undefined),91.9%
9,CCCCNC(c1ccc(Cl)cc1)C(O)c1ccc(Cl)cc1 (centres undefined),56.8%
10,CCOC(=O)[C@@H](C)C[C@H](Cc1ccccc1)NC(=O)c1csc([C@@H](C[C@H](C(C)C)N(C)C(=O)[C@H](CC)NC(=O)[C@H]2CCCCN2C)OC(C)=O)n1,69.6%
11,C[Se]C(=O)c1ccccc1OC(C)=O,27.5%
12,ClC1=C(Cl)C(Cl)(C2(Cl)C(Cl)=C(Cl)C(Cl)=C2Cl)C(Cl)=C1Cl,-91.3% (active)
13,CN[C@@]1(c2ccccc2Cl)CCCC[C@@H]1NCC1CCCO1 (some centres undefined),102%
14,COc1cc2c(cc1OCc1ccccc1)C(CC(C)C)=[N+](C)CC2,94%
15,CC(=O)O[C@H]1CC[C@H]2[C@@H]3CC=C4c5nc(-c6ccccc6)sc5CC[C@]4(C)[C@H]3CC[C@]12C,92.4%
16,N#CC1(c2ccccc2)CCN(Cc2ccccc2)CC1,88.4%
17,COc1ccc(/C=C\c2cc(OC)c(OC)c(OC)c2)cc1OCC(=O)Nc1nc2ccc(OC(F)(F)F)cc2s1,47%
18,CC(C)(C)C(=O)OCOP(=O)(NCc1ccccc1)C1CCCN(O)C1=O (centres undefined),68.9%
19,CC(=O)Nc1ccc(NC(=O)c2ccc([As](O)O)cc2)cc1,136%

row,Structure (SMILES),growth
1,O[C@H](CN1CC1)[C@@H](O)CN1CC1,101%
2,Cc1cc(C)c(CBr)c(C)c1,98.1%
3,CCOP1(=O)CC(C)=C(Cl)C(P(=O)(OCC)OCC)C1 (centres undefined),135%
4,CC12CCC3C(CCC4=CC(=O)CCC43CF)C1CCC2=O (centres undefined),115%
5,C=C1[C@@H](C)[C@H]2[C@H](Cc3ccccc3)NC(=O)[C@]23[C@@H](O)/C=C/[C@@](C)(O)C(=O)[C@@H](C)C/C=C/[C@H]3[C@@H]1O,39.6%
6,NC(=O)C(Br)c1ccccc1 (centres undefined),91.2%
7,CCC(=O)Nc1ccc(Cl)c(Cl)c1,86.3%
8,CC[C@H](C)[C@@H]1OC(=O)C(C)(C)[C@H](O)[C@H](Cc2ccccc2)OC(=O)[C@H](C(C)C)OC(=O)[C@@H](NC(=O)c2cccc(NC=O)c2O)[C@@H](C)OC1=O,49.8%
9,NC(=S)c1cn(C2OC(CO)C(O)C2O)c2ncnc(N)c12 (centres undefined),-29.5% (active)
10,Nc1ncnc2n[nH]nc12,61%
11,COc1cc(/C=C/[N+](=O)[O-])cc(OC)c1,-13.9% (active)
12,Clc1cccc(NCOOC2(OOCNc3cccc(Cl)c3)CCCCCC2)c1,92.2%
13,Brc1ccc2c(c1)c(-c1nc(-c3c[nH]c4ncccc34)cs1)cn2CCN1CCOCC1,74.1%
14,O=C1C(Cl)=C(N2CCOCC2)C(=O)c2ccccc21,127%
15,CC1=C(CCCNS(C)(=O)=O)C2=C(C)C3(CC3)[C@@](C)(O)C(=O)C2=C1,-14.9% (active)
16,CCN(CCO)C(Cc1ccccc1)c1ccccc1 (centres undefined),101%
17,CCCCC1(CCC)C(=O)NC(=S)NC1=O,118%
18,CC[C@H](C)[C@H](NC(=O)[C@H]1CCCCN1C)C(=O)N(C)[C@H](CC(=O)c1nc(C(=O)N[C@@H](Cc2ccccc2)C[C@H](C)C(=O)O)cs1)C(C)C,97.2%
